Source: PubChem BioAssay (NCI)
Compounds without any hit were thinned out: in the full panel of roughly 83,000, 20% have a hit.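 Step 1: grow cells in 96-well plates. Step 2: add test compound at a single concentration. Step 3: incubate 48 h. Step 4: record percent growth.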 The source made the active and inactive calls. Rule for the calls: active = growth percent below 10; inactive = the rest.

What was measured:
Assay in all cases: NCI-60 one-dose screen, 48 h (100 = growth as untreated, 0 = no growth, -100 = all killed)
[1] = system: SR leukemia; details: 10 µM unless noted
[2] = system: RPMI-8226 leukemia; details: 10 µM unless noted
[3] = system: OVCAR-5 ovarian; details: 10 µM unless noted
[4] = system: OVCAR-4 ovarian; details: 10 µM unless noted
[5] = system: SK-OV-3 ovarian; details: 10 µM unless noted
[6] = system: IGROV1 ovarian; details: 10 µM unless noted
[7] = system: OVCAR-3 ovarian; details: 10 µM unless noted
[8] = system: HS 578T breast; details: 10 µM
[9] = system: NCI/ADR-RES ovarian; details: 10 µM unless noted
[10] = system: OVCAR-8 ovarian; details: 10 µM unless noted

Measured: growth

Clc1ccc2c(c1)-c1ccccc1C1=NCCN12
active: [1] 8.25%
inactive: [2] 33% | [3] 41.2% | [4] 44.4% | [5] 36.9% | [6] 24.3% | [7] 41.1% | [8] 58.4% | [9] 26.3%

Cc1ccccc1N1C(c2ccccc2)=NNC12C=CC(=O)c1c(O)cccc12 (centres undefined)
inactive: [1] 97% | [2] 83.8% | [3] 83.8% | [4] 61.3% | [5] 74.4% | [6] 93.2% | [7] 60.5% | [9] 72.5%

CN1CCN(Cc2ccc(NC(=O)c3cncc(C#Cc4ccc(N)nc4)c3)cc2C(F)(F)F)CC1
active: [1] 1.34% | [2] 1.97% | [4] -8.78% | [5] -11% | [6] -18.2% | [8] -21.9%
inactive: [3] 12.5% | [7] 27.2% | [9] 25.6%

COC(=O)c1cc2oc(/C=N/NC(=O)c3cc4oc(-c5cccc(C(F)(F)F)c5)cc4[nH]3)cc2n1Cc1ccccc1
inactive: [1] 33% | [2] 85.6% | [3] 107% | [4] 104% | [5] 110% | [6] 89.6% | [7] 111% | [8] 87.5% | [9] 97.9%

COc1ccc(-c2nsc3c2NC(=O)CC3c2cccc(F)c2)cc1 (centres undefined)
active: [7] 9.37%
inactive: [1] 15.4% | [10] 60.4% | [3] 57% | [4] 92.1% | [5] 58.9% | [6] 57.2% | [8] 79.1% | [9] 22.8%

Cc1ccc(C2CC(c3cccs3)=NN2c2ccc(S(N)(=O)=O)cc2)s1 (centres undefined)
inactive: [1] 82.2% | [10] 83.2% | [3] 101% | [4] 110% | [5] 101% | [6] 98.8% | [7] 94% | [8] 97.2% | [9] 84.6%

Cc1cc(C)c(C#N)c(SCC(=O)c2sc3c(C#N)c(C)cc(C)[n+]3c2[O-])n1
active: [1] 5.47% | [6] 9.29% | [7] -15.9%
inactive: [10] 20.4% | [3] 41.6% | [4] 66.9% | [5] 14.7% | [8] 21.8% | [9] 12%

CNC(=O)c1cc(Oc2ccc(NC(=O)c3[nH]c(SC)nc3-c3ccc(F)cc3)cc2)ccn1
inactive: [1] 63.1% | [10] 69.1% | [3] 99.9% | [4] 60.8% | [5] 34.1% | [6] 55% | [7] 88.2% | [8] 75.7% | [9] 67.4%

COc1cc(C)cc2oc3oc(=O)c(-c4csc(-c5cc6ccccc6oc5=O)n4)cc3c(=O)c12
inactive: [1] 113% | [2] 109% | [3] 109% | [4] 106% | [5] 120% | [6] 117% | [7] 116% | [8] 120% | [9] 105%

Clc1cn2cc(-c3ccc(Cl)c(Cl)c3Cl)nc2s1
inactive: [1] 75.5% | [10] 99.5% | [3] 87.8% | [4] 100% | [5] 103% | [6] 55.7% | [7] 101% | [8] 104% | [9] 110%

O=C1CC2(O)CSc3nc(=O)cc(n32)N1 (centres undefined)
inactive: [1] 102% | [2] 99% | [3] 105% | [4] 121% | [5] 102% | [6] 109% | [7] 115% | [8] 121% | [9] 112%

CCc1ccc(Nc2ncnc3c2cnn3-c2cccc(Br)c2)cc1
inactive: [1] 108% | [2] 117% | [3] 102% | [4] 105% | [5] 104% | [6] 113% | [7] 103% | [8] 103% | [9] 100%

CCC(=O)NC(O)C(Cl)(Cl)C(C)Cl (centres undefined)
inactive: [1] 105% | [2] 105% | [3] 105% | [4] 109% | [5] 107% | [6] 99.6% | [7] 105% | [9] 96.3%

O=C1c2ccccc2C2N1CCC1CCc3ccccc3N12 (centres undefined)
inactive: [1] 114% | [2] 105% | [3] 92% | [5] 109% | [6] 99.8% | [7] 115% | [8] 99.8% | [9] 103%

C=C(C)C1CCC2(C(=O)O)CCC3(C)C(CCC4C5(C)CCC(O)C(C)(C)C5CCC43C)C12 (centres undefined)
inactive: [5] 28%
active: [1] 9.38% | [2] 7.96% | [3] -87.3% | [4] -40.7% | [6] 7.47% | [7] -56.1% | [9] -54%

COc1ccc2c(c1)N(CCO)C1=C(C(=O)OC1)C2c1cccc(Br)c1 (centres undefined)
active: [7] -51.6%
inactive: [1] 17.8% | [2] 18.5% | [3] 32.1% | [4] 52.6% | [5] 28.5% | [6] 11.2% | [8] 10.7% | [9] 10.7%

N#Cc1nc(-c2ccc(Cl)cc2)cc(-c2ccc(Nc3nc(N4CCCCC4)nc(N4CCCCC4)n3)cc2)c1N
inactive: [1] 105% | [10] 96.5% | [3] 113% | [4] 110% | [5] 90.9% | [6] 91.4% | [7] 105% | [8] 94.1% | [9] 102%

NS(=O)(=O)c1ccc(N2N=C(c3cccs3)CC2c2ccccc2O)cc1 (centres undefined)
active: [1] 1.1% | [2] 7.41% | [3] 9.55% | [5] 6.78% | [7] -20.6%
inactive: [4] 60.8% | [6] 12.7% | [8] 17.3% | [9] 27.3%

Cc1c(-c2ccc(-c3ccccc3F)cc2)nc2ccc(F)cc2c1C(=O)O
inactive: [1] 23.4% | [2] 23.3% | [3] 34.8% | [4] 75.1% | [5] 65.1% | [6] 44.6% | [7] 55.9% | [8] 67% | [9] 49.6%

COc1cc2c(cc1OCCCOc1cc3c(cc1OC)C(=O)N1CCC[C@H]1C=N3)C=CC(C)(C)O2
inactive: [1] 25.8% | [2] 48% | [3] 115% | [4] 110% | [5] 112% | [6] 92.1% | [7] 109% | [8] 45.7% | [9] 109%

CC(COC(=O)c1ccccc1)N1CC2CCC(C1)O2 (centres undefined)
inactive: [1] 93.2% | [10] 93.9% | [3] 101% | [4] 107% | [5] 96.1% | [6] 113% | [7] 104% | [8] 105% | [9] 111%

C=CCn1c(C)nc2cc(Nc3nc(N4CCCC4)nc4nc[nH]c34)ccc21
inactive: [2] 29.9% | [3] 30.6% | [5] 59% | [6] 55.8% | [9] 94.7%
active: [1] -9.28% | [4] -30.4% | [7] -11.3% | [8] -0.0485%

COc1cc(C)c2c(=O)c3c(oc2c1)C(=O)c1c(O)c(OC)cc(O)c1C3=O
active: [2] -8.23% | [3] -4.74% | [4] 1.77% | [5] 9.16% | [7] 5% | [9] 5.56%
inactive: [1] 15.7% | [8] 35%

COc1cccc(CC(C)=C(c2ccc(OCCCN(C)C)cc2)c2ccc(OCCCN(C)C)cc2)c1
active: [1] -49.1% | [2] -53.9% | [3] -86.5% | [4] -22.2% | [5] -88.6% | [6] -82.6% | [7] -89.9% | [8] -41.4% | [9] -70%

Nc1ccc(C(OC(=O)c2cc3ccccc3c(Cc3c(O)c(C(=O)OC(c4ccc(N)cc4)(c4ccc(N)cc4)c4ccc(N)cc4)cc4ccccc34)c2O)(c2ccc(N)cc2)c2ccc(N)cc2)cc1
inactive: [1] 13.1% | [3] 38.8% | [5] 15.7% | [6] 47.4% | [9] 57.1%
active: [2] 2.08% | [7] -14.3% | [8] -18.4%

CN(C)c1ccc(Nc2c3ccccc3nc3ccccc23)cc1
inactive: [2] 17.2% | [3] 43.7% | [5] 22% | [8] 25.2% | [9] 12.5%
active: [1] -8.36% | [4] 1.57% | [7] -11.7%

COc1cc(/C=C2\C(=O)Nc3ccc(N(C)C)cc32)cc(OC)c1OC
active: [8] -18.2% | [9] 0.228%
inactive: [1] 19.1% | [2] 14.3% | [3] 71.1% | [4] 42.1% | [5] 45.5% | [6] 16.6%

COc1cc(NC(C)CCCN)c2ncccc2c1Sc1ccc(Cl)cc1 (centres undefined)
inactive: [3] 77.8% | [5] 94.7% | [6] 38.9% | [7] 58.6% | [8] 58.9% | [9] 91.6%
active: [1] -35.2% | [2] -8.1%

CCCCNCC(O)c1cc(-c2ccc(C(F)(F)F)cc2)nc(-c2ccc(C(F)(F)F)cc2)c1 (centres undefined)
active: [1] -63.7% | [10] -71.1% | [3] -74.9% | [4] -93.9% | [5] -75.8% | [6] -59.7% | [7] -90.8% | [8] -57.8% | [9] -53.9%

CC(C)c1[nH]ncc1-c1nc2ccc3[nH]ncc3c2c2c1CCCC2
active: [1] 6.47% | [8] -1.07%
inactive: [2] 33.9% | [3] 48.7% | [4] 75.8% | [5] 16.5% | [6] 21.9% | [7] 46.8% | [9] 66.1%

Cc1ccc(N2C3c4ccccc4N(S(=O)(=O)c4ccc(C)cc4)C2c2ccccc2N3S(=O)(=O)c2ccc(C)cc2)cc1
inactive: [1] 96% | [10] 88.9% | [3] 105% | [4] 93.9% | [5] 106% | [6] 107% | [7] 107% | [8] 99.5%
